# Bioassay records from PubChem BioAssay.
# aSyn rescue – alpha-synuclein toxicity inhibition in yeast | AID 652106 | Yeast expressing alpha-synuclein, growth rescue, BacTiter-Glo, 24 h | actives 0.14% (n = 370,000) | Potency, µM (highest dose often 46.1 µM), inactives show top-dose growth rescue (activation), hits mostly activators; further: % of control where 0% means no effect; nearly all actives have a fitted effect of over 65% in size
#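 Galactose-induced alpha-syn yeast (OD600=0.02, raffinose-pregrown) + pinned cpd, 24 hr, 30 deg C; growth by BacTiter-Glo luminescence. Growth restoration scores as activation.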
# Abeta rescue – restores growth of yeast expressing A-beta42 peptide; yeast expressing A-beta42, growth rescue, OD600, 48 h; response scale: 0% DMSO, 100% iron-clioquinol control; Potency, µM (doses to about 46.1 µM), hits mostly activators; actives 0.063% (n = 410,000); further: nearly all actives have a fitted effect of over 55% in size
#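 Yeast A-beta toxicity model in growth medium with pinned compounds, 48 h at 30 C; growth read as absorbance at 600 nm. Normalized to FeCl3/clioquinol equimolar mix (positive) and DMSO (negative).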
# FUS suppressor – rescues growth of FUS-expressing yeast; S. cerevisiae FUS-expressing, growth rescue, OD600, 24 h; Potency, µM (series often up to 76.6 µM), actives largely listed as activators; actives 0.24% (n = 390,000); AID 1347120;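 further: plate controls were DMSO vehicle for no effect and reference control for full effect; nearly all actives have a fitted effect of over 55% in size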
#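 S. cerevisiae expressing FUS from galactose induction served as the toxicity model. Growth after 24hr at 30C, read as absorbance at 600 nm, indicates suppression of toxicity; compounds dosed at several concentrations.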
# TDP43 rescue – TDP-43 toxicity inhibition in yeast. TDP-43 expressing yeast growth rescue, BacTiter-Glo, 24 h. Potency, µM (doses to about 46.1 µM), inactives show at the highest dose growth rescue (activation), actives largely listed as activators. actives 1.8% (n = 410,000). AID 652104; further: % of control where 0% means no effect; nearly all actives have a fitted effect of over 50% in size
#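 Readout is BacTiter-Glo luminescence of cell growth, so inhibitors register as activators. TDP-43-expressing yeast at OD600=0.02 in galactose medium, after raffinose pregrowth to mid-log, were incubated with compound for 24 hr at 30 deg C.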
# * = called active by the depositor; i = inactive; ? = inconclusive; · = not tested or not shown. Most compounds without a hit are left out; they make up all but 2.1% or so of the library. The call rests on the fitted dose curve; in most records, active means well fitted curve in the direction sought with a large enough effect; inconclusive means small, poorly fitted or top-dose-only effect, or another doubt; inactive means no such curve, though single readings can be large; an effect the other way counts as inactive or inconclusive. Potency means the concentration at half of the fitted maximal effect.
SMILES,aSyn rescue,Abeta rescue,FUS suppressor,TDP43 rescue
COc1cccc(NC(=S)NC(Cc2ccccc2)c2ccccc2)c1 (centres undefined),27.2%,?,i,11.2µM*
NC(=O)c1sc2nc3c(c(-c4ccco4)c2c1N)CCC3,10µM*,i,i,6.6%
O=C(c1ccco1)N1CCN(S(=O)(=O)c2cc(Cl)ccc2Cl)CC1,13.1%,i,i,17.8µM*
COc1ccccc1Cc1c(-c2ccc(C)cc2)nc2c(C)cc(Br)cn12,10.7%,i,?,35.5µM*
CCN(C(=O)C1CCN(c2nc(-c3ccc(OC)cc3)no2)CC1)c1ccccc1,8.8%,i,?,?
Cc1ccc(-c2csc3nc[nH]c(=S)c23)cc1C,?,?,i,25.1µM*
Cc1ccccc1C(=O)NC1CCN(CC(=O)N2CCCCC2C)CC1 (centres undefined),-0.5%,i,i,-13.1%
Clc1cccc(-n2cc(-c3ccccc3)c3c(NC4CCCC4)ncnc32)c1,·,i,i,0.0%
CC(C)Cc1nn2c(=O)cc(COC(=O)c3ccccc3NC(=O)c3ccccc3)nc2s1,·,i,i,-11.6%
Cc1cc(N2CCCCC2)n2ncc(-c3ccc(Cl)cc3)c2n1,-7.8%,i,11.2µM*,14.1µM*
Cc1cc(C)c(C#N)c(Sc2nnnn2-c2ccccc2)n1,2.2%,i,i,8.4%
CCOc1ccccc1N1CCN(C(=O)/C=C/c2cccc([N+](=O)[O-])c2)CC1,13.1%,i,i,14.1µM*
C=CCn1c(C)cc(C(=O)CSc2nc3ccccc3o2)c1C,5.3%,i,i,22.4µM*
N/C(=N\OC(=O)c1ccc2c(c1)OCO2)c1cccc(Br)c1,-37.8%,i,i,6.31µM*
COc1cccc(/C=C2\CC3(OC(=O)c4ccco4)CCCN2C3)c1 (centres undefined),·,·,i,·
O=C(CSCc1ccccc1Br)N/N=C/c1ccc2c(c1)OCO2,-7.5%,i,·,17.8µM*
Cc1nn(CC(=O)NCCCN2CC(C)CC(C)C2)c(=O)c2cccn12 (centres undefined),-6.4%,i,i,-13.4%
CCn1cc(C(=O)N2CCN(c3ccc(OC)cc3)CC2)c2cc(OC)c(OC)cc2c1=O,3.2%,i,i,22.1%
CN(C)Cc1ccccc1CNC(=O)c1ccc(Cl)c(S(=O)(=O)NC2CC2)c1,3.9%,i,i,14.2%
O=C(NCc1ccccc1)C(c1ccc(F)cc1)N(C(=O)c1csnn1)c1ccccc1 (centres undefined),0.5%,i,i,-10.1%
O=C(Cn1c(=O)cnc2ccccc21)Nc1cc(Cl)ccc1N1CCOCC1,-0.9%,i,i,12.6µM*
O=C(N/N=C/c1c[nH]c2ccc(Br)cc12)c1ccn(Cc2ccc(Cl)cc2Cl)n1,1.5%,i,28.2µM*,20.1%
O=C(CN1CCN(S(=O)(=O)c2ccc3ccccc3c2)CC1)Nc1ccc2c(c1)CCC2,21.8%,i,·,-20.7%
COc1ccc(C2CC(=O)c3cnc(NC(=O)c4ccccc4OC)nc3C2)c(OC)c1 (centres undefined),13.8%,i,i,17.8µM*
CC1(C)C(=O)NCCN1C(=O)CC1C(=O)NCCN1Cc1cccc(C(F)(F)F)c1 (centres undefined),-2.1%,i,i,3.9%
SMILES,aSyn rescue,Abeta rescue,FUS suppressor,TDP43 rescue
O=C(c1ccc(Cl)cc1)N(Cc1ccco1)C1CCS(=O)(=O)C1 (centres undefined),6.1%,i,i,17.1%
CCN1CCN(C(=O)c2ccc3c(c2)c(C)c(C)n3Cc2ccccc2)CC1,6.4%,i,i,11.6%
O=C(c1ccccc1)c1ccc(C(=O)N2CCN(c3ccccc3Cl)CC2)cc1,1.1%,i,?,11.2µM*
O=C1C(=O)N(C2CCN(C(=O)c3ccc(Cl)cc3)CC2)CCN1Cc1ccc(F)cc1,·,i,i,7.0%
CCOc1ccc(Nc2nc(-c3cccc(Cl)c3)c3c(n2)-c2ccccc2OC3)cc1,·,i,i,17.0%
Cc1ccccc1OCCCCn1c(C2CC(=O)N(c3ccccc3Cl)C2)nc2ccccc21 (centres undefined),·,?,i,11.2µM*
COC(=O)c1sccc1NC(=O)Nc1ccccc1Cl,-10.2%,i,i,11.2µM*
Cc1ccc(Cc2c(-c3ccc(C)cc3)nc3c(C)cc(Br)cn23)cc1,13.1%,i,i,6.4%
O=C(CCN1C(=O)c2ccccc2S1(=O)=O)NCc1ccccc1Cl,0.1%,i,i,-3.7%
O=C1NC(c2ccc(Br)cc2)Nc2ccccc21 (centres undefined),0.2%,i,i,-4.1%
COc1ccccc1NC(=O)Nc1nc(CC(=O)N2CCN(c3ccccc3)CC2)cs1,4.47µM*,i,?,0.0%
Cc1ccc(CNC(=O)CO/N=C/c2ccc3c(c2)OCO3)cc1,6.1%,i,i,20µM*
c1ccc(CNc2nc(NCc3ccco3)nc(N3CCOCC3)n2)cc1,3.0%,i,i,21.0%
O=C1CCC[C@H]2C[C@H](NCc3ccc(Cl)c(Cl)c3)CC[C@]23CCCN13,·,·,i,·
COc1ccc2c(c1)-c1nc(NC(=O)c3cccs3)sc1CC2,-1.9%,i,?,17.8µM*
CC(C)CC(=O)Nc1ccc(S(=O)(=O)Nc2cc3c(cc2N2CCOCC2)n(C)c(=O)c(=O)n3C)cc1,·,i,i,7.7%
S=C(Nc1ccccc1)Nc1cccc(Br)c1,-8.3%,i,i,14.7%
c1ccc2c(c1)OCCc1c-2[nH]c2ccccc12,-2.9%,i,i,12.6µM*
Cc1cc(NC(=O)CCC(=O)N(CC(=O)NCC2CCCO2)c2ccc(F)c(Cl)c2)no1 (centres undefined),-1.1%,i,i,-7.8%
Cc1ccc(/C=C/C(=O)OCn2nnc3ccccc3c2=O)o1,?,i,i,17.8µM*
COc1cccc(/C=N/c2oc(-c3ccccc3)cc2C#N)c1O,14.3%,i,i,12.6µM*
CC(C)N(Cc1ccccc1)C(=O)CCS(=O)(=O)c1cc2c(cc1Cl)NC(=O)CO2,-2.6%,i,i,-13.6%
Cc1ccc(S(=O)(=O)NC(=O)C2(C)CCN2C(=O)Cc2ccc(-c3ccccc3)cc2)cc1 (centres undefined),-16.9%,i,28.2µM*,30.0%
Cc1cccc(N2CCN(C(=O)c3cccs3)CC2)c1C,4.0%,i,i,5.62µM*
CC(C)(C)c1ccc(OCCC(=O)Nc2ccc(N3CCOCC3)cc2N2CCOCC2)cc1,2.1%,i,39.8µM*,7.6%
O=[N+]([O-])/C=C/c1cn(Cc2ccc(F)cc2)c2ccccc12,8.1%,i,i,12.6µM*
CC(C)(C)NC(=O)C(c1cccc2ccccc12)n1c(=O)c(-c2ccccc2)nc2ccccc21 (centres undefined),-12.5%,i,i,35.5µM*
COc1ccc(-c2nc(CN3CCC(C(=O)NCc4ccc(F)cc4)CC3)c(C)o2)cc1OC,·,i,i,1.7%
N#C/C(=C\Nc1ccccc1O)c1nc2ccccc2o1,-40.5%,i,i,7.08µM*
